# Reference: PubChem BioAssay
# “And” between values parts separate entries of the source, which are not always exact repeats. Equal values may be shown once. The source made the active and inactive calls. Unless noted, how the calls were made is not given here.
# What was measured:
# [1] = P. berghei load reduction in hepatocytes – cell-based, HepG2, luciferase luminescence, HepG2 viability, primary screen (AID 624349; in the data active means parasite load remaining mostly below about 12%, no sharp cut-off; inactive means mostly above about 10%;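 further: 100% = mean of DMSO negative control wells on the same plate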); settings: P. berghei liver stage in HepG2, luciferase luminescence, concentration not given here; parasite load remaining: stronger effect = lower value; viability: measured here: HepG2 viability without parasites
# [2] = system: Hepatitis C virus NS3 helicase; experiment: blockers of NS3h binding to ssDNA – biochemical, fluorescence polarization, LOPAC1280 library, primary screen (AID 687035; in the data active means inhibition above about 37%); settings: Purified HCV NS3 helicase, Cy5-dT15 ssDNA binding fluorescence polarization; stronger effect = higher value; concentration not given here
# [3] = compounds altering Cy5-DNA-NS3h complex signal – biochemical, LOPAC1280, artefact control for HCV NS3 helicase inhibitor project (AID 687037); settings: Cy5-DNA-NS3h complex fluorescence interference counterscreen
# [4] = Wnt pathway potentiators raising nuclear beta-catenin – imaging, WNT3A-conditioned medium, mouse C2C12, NPC library, primary screen (AID 1117326; in the data active means nuclear beta-catenin stimulation mostly above about 4.2%, no sharp cut-off; inactive means mostly below about 10%); settings: stronger effect = higher value
# [5] = stimulators of insulin release from INS-1E, primary screen, cell-based, 5 mM glucose, NPC library (AID 1117329;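 active means compound raises insulin release from rat beta cells at 5 mM glucose, no numeric limit stated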); settings: rat INS-1E insulin secretion, at 10 µM, stronger effect = higher value
# [6] = growth inhibition of GSK3B-pretreated HCT116 cells – cell-based, CellTiter-Glo, 0.2 to 20 µM (AID 1117336;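 active means compounds lowering colon cancer cell viability after pretreatment blocking the GSK3B kinase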); settings: HCT116 viability after GSK3B inhibitor, at 20 µM, stronger effect = higher value
# [7] = inhibition of endothelial tube formation, primary screen, imaging, VEGF stimulated, CD31 staining, tube area, NPC library (AID 1117340;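 active means compound that reduces growth-factor-driven endothelial tube area in a mixed cell culture, no cutoff stated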); settings: VEGF-stimulated ADSC/ECFC co-culture, at 10 µM, stronger effect = higher value
# [8] = GLP1 release stimulators, primary, NCI-H716, NPC library (AID 1117341;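 active means compound raises GLP1 secretion from the human gut endocrine cells, with no numeric limit stated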); settings: NCI-H716 cells, at 10 µM, stronger effect = higher value
# [9] = HCT116 colon cancer cell growth inhibition, primary screen, CellTiter-Glo luminescence, NPC library (AID 1117342;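 active means compounds that lower survival of HCT116 colon cancer cells in the luminescence readout, no numeric limit stated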); settings: at 20 µM (top of the series)
# [10] = reduced SW480 viability measured with CellTiter-Glo, NPC library, primary (AID 1117343;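 active means compounds that lower viability of the colon cancer cells in the luminescence readout, with no numeric limit stated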); settings: CellTiter-Glo luminescence; at 20 µM (top of the series) unless noted
# [11] = NPC library primary testing for decreased DLD-1 cell viability via CellTiter-Glo (AID 1117346;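 active means compounds that lower survival of DLD-1 colon cancer cells in the luminescence readout, no cutoff given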); settings: DLD-1 viability, CellTiter-Glo luminescence; at 20 µM (top of the series)
# [12] = viability loss with induced miR-34 in A549 – imaging, A549 dox-inducible miR-34, nuclei and caspase counts, primary screen (AID 1347080;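 active means compounds whose cell count with miR-34 switched on is under 0.7 times the count with it off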); settings: A549 miR-34 inducible, Hoechst nuclei count, 48 h
# [13] = blockers of cellular phospholipid synthesis – cell-based, LOPAC library, screen 4, primary screen (AID 1347384); settings: animal cells, phospholipid biosynthesis inhibition screen; at 10 µM
# [14] = galactose survival enhancers in mitochondrial complex I cybrids – cell-based, galactose medium, ATP luminescence, primary screen (AID 1645843;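 active means z-score of at least 1.8 in each of two replicates, scored against plate mean and spread of sample wells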;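 further: positive z means more ATP and so rescue of galactose-driven cybrid death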); settings: complex I mutant cybrid cells, 72 h, stronger effect = higher value
# [15] = MELAS cybrid and Rieske KO viability enhancers – cell-based, MELAS cybrids, Rieske KO mouse fibroblasts, CellTiter-Glo, primary screen (AID 1508586;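 active means mean z-score across replicates of 1.96 or higher in either the MELAS or the Rieske mutant cell line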;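 further: z relative to plate mean and SD of compound and empty wells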); settings: low glucose
# [16] = growth inhibition, single agents and combos, ICB984, cell-based, cisplatin or BGB combos, synergistic combos for chromothripsis tumors (AID 1671451); settings: ICB984 medulloblastoma cells, drug combinations, stronger effect = higher value;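 further: cells exposed for 96 hours before readout; 0% = vehicle DMSO and 100% = killing by high DMSO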
# [17] = stronger effect = lower value, cell number ratio, induced over uninduced
# [18] = measured here: relative caspase fold change +Dox/-Dox
# [19] = measured here: total cells with miR-34 induction, stronger effect = lower value
# [20] = measured here: total cells without miR-34 induction
# [21] = MELAS cybrid survival, CellTiter-Glo 48 h, stronger effect = higher value
# [22] = Rieske KO mouse fibroblast survival, CellTiter-Glo 72 h
smiles,measurement,setting,value
OCCN1CCN(CC/C=C2/c3ccccc3Sc3ccc(C(F)(F)F)cc32)CC1,parasite load remaining,[1],69.9% (inactive)
same,viability,[1],81%
same,inhibition,[2],-1% (inactive)
same,fluorescence ratio (interference),[3],1 (inactive)
same,nuclear beta-catenin stimulation,[4]; at 10 µM,-1.3% (inactive)
same,nuclear beta-catenin stimulation,"[4]; stimulation, at 2 µM",14.5%
same,insulin secretion stimulation,[5],10.7% (inactive)
same,viability decrease,[6],120% (active)
same,tube area decrease,[7],88.3% (active)
same,GLP1 secretion stimulation,[8],69.1% (active)
same,inhibition of viability,[9],126% (active)
same,viability decrease (inhibition),[10],167% (active)
same,viability decrease (inhibition),[11],102% (active)
same,fold change,[12]; [17],1.1 (inactive)
same,fold change,[12]; [18],1.38
same,cell count,[12]; [19],6940
same,cell count,[12]; [20],6310
same,outcome,[13],inactive
same,z-score,[14],-1.04 (inactive)
CC(C)(C)c1ccc(C(=O)CCCN2CCC(OC(c3ccccc3)c3ccccc3)CC2)cc1,inhibition,[2],3% (inactive)
same,fluorescence ratio (interference),[3],1 (inactive)
same,nuclear beta-catenin stimulation,[4]; at 10 µM,0.6% (inactive)
same,nuclear beta-catenin stimulation,"[4]; stimulation, at 2 µM",11.9%
same,insulin secretion stimulation,[5],1% (inactive)
same,viability decrease,[6],111% (active)
same,tube area decrease,[7],102% (active)
same,GLP1 secretion stimulation,[8],6% (inactive)
same,inhibition of viability,[9],114% (active)
same,viability decrease (inhibition),[10],133% (active)
same,viability decrease (inhibition),[11],101% (active)
same,fold change,[12]; [17],1.42 (inactive)
same,fold change,[12]; [18],0.93
same,cell count,[12]; [19],1290
same,cell count,[12]; [20],913
same,outcome,[13],inactive
same,z-score,[14],-0.865 (inactive)
CC(=O)Oc1cc(C(F)(F)F)ccc1C(=O)O,parasite load remaining,[1],140% (inactive) and 78.8% (inactive)
same,viability,[1],117% and 74.8%
same,nuclear beta-catenin stimulation,[4]; at 10 µM,-0.6% (inactive)
same,nuclear beta-catenin stimulation,"[4]; stimulation, at 2 µM",-0.8%
same,insulin secretion stimulation,[5],2.8% (inactive)
same,viability decrease,[6],-12.2% (inactive)
same,tube area decrease,[7],-1.7% (inactive)
same,GLP1 secretion stimulation,[8],-6.4% (inactive)
same,inhibition of viability,[9],16.4% (inactive)
same,viability decrease (inhibition),[10],8.4% (inactive)
same,viability decrease (inhibition),[11],5.4% (inactive)
same,fold change,[12]; [17],0.83 (inactive) and 0.986 (inactive)
same,fold change,[12]; [18],1.45 and 0.716
same,cell count,[12]; [19],8780 and 8310
same,cell count,[12]; [20],10600 and 8430
same,outcome,[13],inactive
same,z-score,[15]; [21],-0.0694 (inactive) and 0.0403 (inactive)
same,z-score,[15]; [22],-0.153 and -0.0623
CC1=C(CC(=O)O)c2cc(F)ccc2/C1=C\c1ccc(S(C)(=O)=O)cc1,inhibition,[2],-4% (inactive)
same,fluorescence ratio (interference),[3],1 (inactive)
same,nuclear beta-catenin stimulation,[4]; at 10 µM,0.1% (inactive)
same,nuclear beta-catenin stimulation,"[4]; stimulation, at 2 µM",-0.8%
same,insulin secretion stimulation,[5],-1.1% (inactive)
same,viability decrease,[6],39.5% (inactive)
same,tube area decrease,[7],7.6% (inactive)
same,GLP1 secretion stimulation,[8],-0.4% (inactive)
same,inhibition of viability,[9],66.3% (active)
same,viability decrease (inhibition),[10],88.7% (active)
same,viability decrease (inhibition),[11],90.1% (active)
same,fold change,[12]; [17],0.998 (inactive)
same,fold change,[12]; [18],1.86
same,cell count,[12]; [19],9240
same,cell count,[12]; [20],9260
same,outcome,[13],inactive
same,z-score,[14],0.795 (inactive)
CCN(CC)CCCN(c1ccccc1)C1Cc2ccccc2C1,inhibition,[2],-1% (inactive)
same,fluorescence ratio (interference),[3],1 (inactive)
same,nuclear beta-catenin stimulation,[4]; at 10 µM,-1.7% (inactive)
same,nuclear beta-catenin stimulation,"[4]; stimulation, at 2 µM",-1.3%
same,insulin secretion stimulation,[5],32.5% (active)
same,viability decrease,[6],33.8% (inactive)
same,tube area decrease,[7],22.2% (inactive)
same,GLP1 secretion stimulation,[8],-4.5% (inactive)
same,inhibition of viability,[9],50.6% (active)
same,viability decrease (inhibition),[10],53.5% (active)
same,viability decrease (inhibition),[11],32.5% (inactive)
same,fold change,[12]; [17],1.07 (inactive)
same,fold change,[12]; [18],1.01
same,cell count,[12]; [19],8050
same,cell count,[12]; [20],7530
same,outcome,[13],inactive
same,z-score,[14],-1.11 (inactive)
OCCN1CCN(CCCN2c3ccccc3C=Cc3ccccc32)CC1,inhibition,[2],-5% (inactive)
same,fluorescence ratio (interference),[3],1 (inactive)
same,nuclear beta-catenin stimulation,[4]; at 10 µM,-0.5% (inactive)
same,nuclear beta-catenin stimulation,"[4]; stimulation, at 2 µM",1.3%
same,insulin secretion stimulation,[5],13.8% (inactive)
same,viability decrease,[6],5.9% (inactive)
same,tube area decrease,[7],15% (inactive)
same,GLP1 secretion stimulation,[8],2% (inactive)
same,inhibition of viability,[9],56.9% (active)
same,viability decrease (inhibition),[10],80.2% (active)
same,viability decrease (inhibition),[11],37.9% (inactive)
same,fold change,[12]; [17],1 (inactive)
same,fold change,[12]; [18],2.29
same,cell count,[12]; [19],8600
same,cell count,[12]; [20],8590
same,outcome,[13],inactive
same,z-score,[15]; [21],-0.305 (inactive)
same,z-score,[15]; [22],-0.132
same,z-score,[14],-0.685 (inactive)
O=c1[nH]c(=O)n([C@H]2C[C@H](O)[C@@H](CO)O2)cc1Br,inhibition,[2],-1% (inactive)
same,fluorescence ratio (interference),[3],1 (inactive)
same,nuclear beta-catenin stimulation,[4]; at 10 µM,0.6% (inactive)
same,nuclear beta-catenin stimulation,"[4]; stimulation, at 2 µM",-1.1%
same,insulin secretion stimulation,[5],0.6% (inactive)
same,viability decrease,[6],17.6% (inactive)
same,tube area decrease,[7],54.6% (active)
same,GLP1 secretion stimulation,[8],0.6% (inactive)
same,inhibition of viability,[9],14.8% (inactive)
same,viability decrease (inhibition),[10],18.4% (inactive)
same,viability decrease (inhibition),[11],34.2% (inactive)
same,fold change,[12]; [17],0.769 (inactive)
same,fold change,[12]; [18],2.25
same,cell count,[12]; [19],7520
same,cell count,[12]; [20],9790
same,outcome,[13],inactive
same,z-score,[14],5.63 (active)
same,inhibition,"[16]; BGB IC20 combo, at 0.005 µM",-12.2%
same,inhibition,"[16]; BGB IC40 combo, at 0.005 µM",-50%
same,inhibition,"[16]; BGB IC40 combo, at 0.05 µM",-16.9%
same,inhibition,[16]; at 0.5 µM,-24.2% (inactive)
same,inhibition,"[16]; cisplatin combo, at 0.05 µM",-21.6%
same,inhibition,"[16]; cisplatin combo, at 0.5 µM",-35.3%
same,inhibition,"[16]; cisplatin combo, at 5 µM",-5.29%
same,inhibition,"[16]; measured here: 5 uM single agent, at 5 µM",-6.23%
CCC(=O)c1ccc2c(c1)N(CCCN(C)C)c1ccccc1S2,inhibition,[2],-4% (inactive)
same,fluorescence ratio (interference),[3],0.9 (inactive)
same,nuclear beta-catenin stimulation,[4]; at 10 µM,0.3% (inactive)
same,nuclear beta-catenin stimulation,"[4]; stimulation, at 2 µM",-0.2%
same,insulin secretion stimulation,[5],33.8% (active)
same,viability decrease,[6],24.5% (inactive)
same,tube area decrease,[7],48.9% (active)
same,GLP1 secretion stimulation,[8],-2.4% (inactive)
same,inhibition of viability,[9],46.9% (inactive)
same,viability decrease (inhibition),[10],65.1% (active)
same,viability decrease (inhibition),[11],20.4% (inactive)
same,fold change,[12]; [17],0.872 (inactive)
same,fold change,[12]; [18],0.831
same,cell count,[12]; [19],1900
same,cell count,[12]; [20],2180
same,outcome,[13],inactive
same,z-score,[14],-1.19 (inactive)
Nc1cc(=O)[nH]c(N)n1,inhibition,[2],1% (inactive)
same,fluorescence ratio (interference),[3],1.1 (inactive)
same,nuclear beta-catenin stimulation,[4]; at 10 µM,1.3% (inactive)
same,nuclear beta-catenin stimulation,"[4]; stimulation, at 2 µM",1.3%
same,insulin secretion stimulation,[5],-1.5% (inactive)
same,viability decrease,[6],7.7% (inactive)
same,tube area decrease,[7],-14.1% (inactive)
same,GLP1 secretion stimulation,[8],-2.3% (inactive)
same,inhibition of viability,[9],-16.3% (inactive)
same,viability decrease (inhibition),[10],71.1% (active)
same,viability decrease (inhibition),[11],13.6% (inactive)
same,fold change,[12]; [17],0.958 (inactive)
same,fold change,[12]; [18],1.28
same,cell count,[12]; [19],9880
same,cell count,[12]; [20],10300
same,outcome,[13],inactive
same,z-score,[14],0.355 (inactive)
